Consider 15 sequences from the supplement of paper PMC6555819.

What all share (test): PBM binding z-score (relative to random genomic background probes); higher = stronger binding; sequences stand for … in GC…GCGATTGACAGCGTAGAATGAAGG
Test [1] concerns RARb homodimer (NR concentration 270 nM). An outline of the steps: (§1)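 On custom Agilent 4×180K arrays, double-stranded probes with 34-nt variable regions carried direct-repeat seeds, single-nucleotide variants, half-site ablations or random human genomic background. Ligand-free nuclear receptor dimers were applied for 1 h, and binding was read with antibodies against each partner (one per run). Binding z-scores come from regression-normalized fluorescence, with the random background probes as reference.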

In test [2] the test system is RARg:RXRa (NR concentration 270 nM, RXRa partner concentration 90 nM). Summed up: as §1
Test [3] has as its system RARg homodimer (NR concentration 270 nM). An outline of the steps: as §1
The test system of test [4] is RXRa DBDmut IVT, anti-RXR (DBD mutation: RXRa K156A/R161A, NR concentration 90 nM). An outline of the steps:
as §1

Test [5] deals with RXRa homodimer (NR concentration 180 nM). An outline of the steps: as §1
Test [6] deals with THRa:RXRa (NR concentration 90 nM, RXRa partner concentration 90 nM). An outline of the steps:
as §1

The subject of test [7] is THRa homodimer (NR concentration 90 nM). An outline of the steps:
as §1

Test [8] relates to VDR homodimer (NR concentration 270 nM). Summed up: as §1

Turning to AGAATGAGGTTATCAAGATCAGGGAATTGCGGTC, the PBM binding z-score in test [1] came out at 1.07; in test [2] it was 1.5; in test [3], 1.12; in test [4], 1.46; in test [5], 2.19; in test [6], 2.49. Further, the PBM binding z-score came to 0.835 in test [7] and 0.805 in test [8].
In the case of CGTCCAAGGTCAAAGGTGAGTGAAGAGATGACGG, the PBM binding z-score stood at 4.48 in test [1]; 6.91 in test [2]; 6.63 in test [3]; 3.77 in test [4]; 8.39 in test [5]; 4.4 in test [6]. Moreover, the PBM binding z-score is 2.28 in test [7] and 2.92 in test [8].
For GGAACGAGGGCAAGTTGATCGCAGAGTTTGATGG, the PBM binding z-score in test [1] turned out to be 1.5; in test [2], 1.49; in test [3], 1.89; in test [4], 2.28; in test [5], 0.723; in test [6] it was 1.2. Moreover, the PBM binding z-score in test [7] was -0.251; in test [8], 1.58.
Take GTACCAAGGTGACTAGGTCGTTGATGAGTAGGCG: the PBM binding z-score in test [1] is 0.945; in test [2], 0.955; in test [3], 0.808; in test [4], -0.648; in test [5], 0.837; in test [6], 1.87. The PBM binding z-score stood at 0.333 in test [7] and 0.099 in test [8].
Regarding TCTAGTTGGTCAAAGGTCACACGCTCGAAATGCG, the PBM binding z-score came to 5.31 in test [1]; 7.41 in test [2]; 6.67 in test [3]; 1.72 in test [4]; 8.75 in test [5]; 4.01 in test [6]. Moreover, the figures for the PBM binding z-score in test [7] and in test [8] were 2.09 and 2.92, respectively.
As to TCTTGTAGATGAATAGAGGTTAAGAAAGTGCGCT, the PBM binding z-score in test [1] is 1.19; in test [2], 0.961; in test [3], 0.531; in test [4] it was 1.66; in test [5], 1.68; in test [6] it was 1.72. Moreover, the values for the PBM binding z-score in test [7] and in test [8] were 0.0374 and 0.264, respectively.
On to GCTAGTTGGTCAGTTAAAGGTCACACACCGGTCG, for which the PBM binding z-score in test [1] was 5.09; in test [2], 5.56; in test [3], 4.82; in test [4], 0.773; in test [5], 5.12; in test [6], 3.53. Also, the PBM binding z-score in test [7] was 2.36; in test [8], 2.33.
Take TCTTGTAGATCAGCAGGTTCAGAAAGCTGGCCAA: the PBM binding z-score is -0.402 in test [1]; -0.138 in test [2]; -0.569 in test [3]; 0.668 in test [4]; 0.303 in test [5]; 0.00022 in test [6]. For the same sequence, the PBM binding z-score was -0.821 in test [7] and 1.58 in test [8].
GCTGCTAGGTCAGGTTGGTCAGCGAACGGGTACG: the PBM binding z-score in test [1] came to 2.73; in test [2], 2.68; in test [3], 4.03; in test [4] it was 0.514; in test [5], 1.11; in test [6] it was 1.8. The PBM binding z-score in test [7] came out at 0.422; in test [8] it was 0.896.
On to TCATATAGGTAAATGCTAGGTGAATGTCCGATCT, for which the PBM binding z-score came to 0.278 in test [1]; 0.529 in test [2]; 0.626 in test [3]; 1.46 in test [4]; 0.893 in test [5]; 1.49 in test [6]. Also, the PBM binding z-score in test [7] came out at 0.604; in test [8], 0.143.
Take ATCTCTAGGTAAGACTCAGTTCAGTGTAGAACGC: the PBM binding z-score was 0.758 in test [1]; 0.266 in test [2]; 0.408 in test [3]; 0.967 in test [4]; 0.133 in test [5]; 0.88 in test [6]. Further, the PBM binding z-score worked out at 0.909 in test [7] and 1.39 in test [8].
Take AATACAGGGTCATCGTAGGCAAGAGTACGCACAG: the PBM binding z-score was found to be 3.24 in test [1]; 5.6 in test [2]; 5.07 in test [3]; 3.51 in test [4]; 6.7 in test [5]; 4.16 in test [6]. For the same sequence, the PBM binding z-score in test [7] was determined as 1.5; in test [8] it was 3.96.
As for TAGCATAGGTCATTGGGCCAGTATAGTACGCATC, the PBM binding z-score was 3.23 in test [1]; 4.88 in test [2]; 4.65 in test [3]; 1.58 in test [4]; 4.77 in test [5]; 2.29 in test [6]. Besides, the PBM binding z-score in test [7] was -0.526; in test [8], 0.622.
For CCTCGGAGGACAACAGGCGGTCAGAGCTGCCAGA, the PBM binding z-score in test [1] is 1.43; in test [2], 1.07; in test [3] it was 1.63; in test [4], -0.164; in test [5] it was -0.341; in test [6] it was 0.64. In addition, the PBM binding z-score in test [7] was -0.125; in test [8] it was -0.0839.
As for TAGCGTAGGTCAGATCGGGCCAGTATACGCTATA, the PBM binding z-score in test [1] was 1.87; in test [2], 2.85; in test [3], 3.72; in test [4], -0.899; in test [5] it was 1.83; in test [6] it was 3.93. Further, the PBM binding z-score is -1.02 in test [7] and -0.553 in test [8].
